aDG glyco act: activators of alpha-DG glycosylation, primary screen, uHTS, Pro5-aDG cells, AlphaScreen; activation, % at 10 µM; alpha-DG glycosylation AlphaScreen (IIH6); 0% Pro5, 100% B10-LARGE cell signal; AID 624168, 2012; 360,000 tested, 0.22% active;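 active = activation of at least 8% versus controls, or a plate z-score of at least 8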;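 note: Pro5 are CHO cells carrying HIG-tagged alpha-DG that lacks glycosylation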
FAS-TE inh: FAS thioesterase domain inhibitors, primary screen, biochemical, fluorescence intensity, uHTS. recombinant FAS-TE, OMFH fluorogenic substrate, fluorescence endpoint. 360,000 tested, 0.67% active. inhibition, % at 15 µM. Fatty acid synthase (Homo sapiens), P49327. AID 602261, 2012;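 active = compounds whose normalised, plate-corrected inhibition of enzyme fluorescence in the single-dose primary screen is 50% or more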;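 note: 0% = DMSO with enzyme and 100% = substrate without enzyme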
PfGluPho inh: PfG6PD enzyme inhibitors, primary screen, biochemical, fluorescence intensity, uHTS; AID 504690, 2011; 350,000 tested, 0.78% active; inhibition, % at 20 µM; PfGluPho enzyme, NADPH resazurin-diaphorase fluorescence; glucose-6-phosphate dehydrogenase-6-phosphogluconolactonase (Plasmodium falciparum 3D7);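 active = inhibition reaching at least a set limit at 20 µM in the primary screen, cut at about 59% in these data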;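 note: 0% = DMSO wells with substrate and 100% = DMSO wells lacking glucose-6-phosphate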
H9c2 protect: cardioprotection against H2O2-induced cell death, primary screen, uHTS, H9c2 cells, ATPLite luminescence | 360,000 tested, 0.63% active | protection from H2O2 cell death, % at 20 µM | H9c2 cardiomyocytes, H2O2 injury protection, 2 h;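 active = compounds giving at least 50% protection of heart cells from peroxide-induced death in the single-dose screen, raw or plate-pattern-corrected value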;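 note: 0% = DMSO wells with peroxide and 100% = DMSO wells without peroxide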
CRFR2-BP antag: antagonists of CRF-BP/CRF-R2 complex, primary screen, cell-based, HEK293, calcium dye fluorescence, uHTS | inhibition, % at 11.8 µM | 350,000 tested, 0.59% active | CRF-induced calcium fluorescence | AID 588475, 2011;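 active = inhibition of the ligand-induced calcium signal above about 50% at the single tested concentration, limit read from the data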
CRFBP-R2 agonist: agonists of CRF-BP/CRF-R2 complex, primary screen, cell-based, HEK293, calcium dye fluorescence, uHTS. CRF-binding protein / CRF receptor 2 complex (human). activation, % at 13.2 µM. 350,000 tested, 0.46% active. AID 588473, 2011. calcium dye fluorescence (FLIPR); percent of saturating CRF peptide response;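 active = activation of at least 50%, plus an integration ratio under a set limit after plate pattern correction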;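 note: plate controls were neutral control wells without compound for no effect and CRF at EC100 for full effect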
Numbers without * were called inactive; x = no result given. Shown are actives, neighbours in structure and some others; about 3.2% of the full set was active somewhere.

SMILES	aDG glyco act	FAS-TE inh	PfGluPho inh	H9c2 protect	CRFR2-BP antag	CRFBP-R2 agonist
Cc1cc(C)cc(NC(=O)NCc2c(-c3ccccc3)noc2C)c1	0	2	9	-9	24	-1
CCOC(=O)C1=Nc2ccccc2C1=[N+]=[N-]	1	-29	5	72*	-16	-1
O=S(=O)(c1cccc(F)c1)N1CCN(c2nc(-c3cccnc3)nc3ccccc23)CC1	-1	35	5	59*	-15	0
Cc1ccc(NS(=O)(=O)c2ccc(C(=O)NNC(=O)c3ccccc3O)cc2)cc1	0	14	-27	64*	-22	1
O=C(Nc1ccccc1)c1nc[nH]c1C(=O)NCCCCNC(=O)c1[nH]cnc1C(=O)Nc1ccccc1	-1	0	14	81*	-11	0
COc1ccc2[nH]c(=O)c(CNC3CCCCC3)cc2c1	0	-5	-17	57*	-28	-3
C=CCn1c(=O)c(C(=O)Nc2ncccc2C)c(O)c2ccccc21	0	-1	17	-4	-3	8
Cc1cc(C)cc(N/C(N)=N/c2nc(C)cc(C)n2)c1	1	-20	12	-9	-12	16
COc1ccc(C2=CC(=O)C[C@H](c3ccc(F)cc3)C2)c(OC)c1	0	16	21	-5	-7	2
O=C(O)c1ccc(S(=O)(=O)/N=C2\C=C(Nc3ccccc3F)C(=O)c3ccccc32)cc1	0	17	93*	-19	3	0
O=C(OCC(=O)c1c[nH]c2ccccc12)c1ccco1	0	-5	2	-7	3	1
O=C(NCCN1CCOCC1)c1ccc(Cl)cc1	0	3	-1	-4	13	0
O=C(N/N=C/c1c(O)n(Cc2ccccc2)c(=O)c2ccccc12)c1cccnc1	0	19	-5	27	-50	64*
O=C(NC12CC3CC(CC(C3)C1)C2)c1ccc([N+](=O)[O-])cc1	0	8	8	-9	2	-2
C[C@@H]1C(c2cccc(Cl)c2)=NN(c2ccccc2)[C@H]1C(=O)N1CCOC1=O	0	18	13	-8	4	8
Cc1ccc(NC(=O)C(=O)NCCCN2CCOCC2)c(C)c1	0	-4	5	-2	9	-1
COc1ccc(-c2cc(NC(C)=O)c3ncc(-c4cccc(C(C)=O)c4)n3c2)cc1OC	0	7	x	111*	x	x
Cc1ccc([N+](=O)[O-])cc1N=Nc1c(-c2ccc([N+](=O)[O-])cc2)[nH]n(C(N)=S)c1=O	-1	30	-17	-23	112*	51*
COC(C(=O)Nc1ccnn1C1CCN(C(=O)c2cccc(F)c2)CC1)c1ccccc1 (stereo unspecified)	0	-1	-3	1	-3	0
COc1cc(CNCc2ccc(SC)cc2)cc(OC)c1	1	-2	0	-22	-1	-2
NC1=C(Br)C(=O)c2ccccc2C1=O	3.9*	15	-155	-20	7	1
NC(=O)c1ccccc1OCC(=O)NC12CC3CC(CC(C3)C1)C2	0	-2	-8	56*	-13	2
CCN1CCN(c2ccc(S(=O)(=O)N3CCOCC3)cc2NC(=O)c2ccc(Cl)s2)CC1	0	-2	2	-1	-6	0
CCOc1cc([N+](=O)[O-])c2nc(N)sc2c1	0	-4	-3	5	10	-7
CCN(CC)C(=O)c1c(C)nc2ccccn12	0	-2	0	14	85*	-8
O=[N+]([O-])c1c(NCCO)cc(N2CCCCCC2)c2nonc12	0	0	-2	5	-7	1
COc1ccc(OC)c(C(=O)COC(=O)c2ccc([N+](=O)[O-])o2)c1	0	18	20	54*	-14	3

High-throughput results from PubChem.
